From PubChem BioAssay (NCATS)
Results filed as inconclusive are left out. Calls of active or inactive are those of the source. Calls come from the whole dose curve; as a rule, active = well fitted cell-killing curve with a large enough effect; inconclusive = small, poorly fitted or top-dose-only effect, or effect the other way; inactive = flat fitted curve, though single readings scatter.

Key:
Assay in all cases: Primary qHTS to identify gynecologic anti-cancer compounds using libraries of approved drugs and bioactive compounds (AID 1345084); note: nearly all actives have a fitted effect of over 55% in size
[1] = test system: C33A; conditions: Gynecologic cancer cell panel viability, ATPlite luminescence, 48 h; series mostly up to 57.5 µM
Outline: (§1)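 Five-concentration response, 48 h; readout is ATP-driven luciferase luminescence.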

[2] = test system: CAOV3; conditions: Gynecologic cancer cell panel viability, ATPlite luminescence, 48 h; series mostly up to 57.5 µM
Outline: as §1

[3] = test system: CASKI; conditions: Gynecologic cancer cell panel viability, ATPlite luminescence, 48 h; series mostly up to 57.5 µM
Outline: as §1

[4] = test system: Es-2; conditions: Gynecologic cancer cell panel viability, ATPlite luminescence, 48 h; series mostly up to 57.5 µM
Outline: as §1

[5] = test system: HeLa; conditions: Gynecologic cancer cell panel viability, ATPlite luminescence, 48 h; series mostly up to 57.5 µM
Outline: as §1

[6] = test system: Hek293T; conditions: Gynecologic cancer cell panel viability, ATPlite luminescence, 48 h, control line for the selectivity index; series mostly up to 57.5 µM
Outline: as §1

[7] = test system: JEG-3; conditions: Gynecologic cancer cell panel viability, ATPlite luminescence, 48 h; series mostly up to 57.5 µM
Outline: as §1

[8] = test system: OV90; conditions: Gynecologic cancer cell panel viability, ATPlite luminescence, 48 h; series mostly up to 57.5 µM
Outline: as §1

[9] = test system: PA-1; conditions: Gynecologic cancer cell panel viability, ATPlite luminescence, 48 h; series mostly up to 57.5 µM
Outline: as §1

[10] = test system: SKOV3; conditions: Gynecologic cancer cell panel viability, ATPlite luminescence, 48 h; series mostly up to 57.5 µM
Outline: as §1

[11] = test system: Tov-21-G; conditions: Gynecologic cancer cell panel viability, ATPlite luminescence, 48 h; series mostly up to 57.5 µM
Outline: as §1

[12] = test system: Tov112D; conditions: Gynecologic cancer cell panel viability, ATPlite luminescence, 48 h; series mostly up to 57.5 µM
Outline: as §1

Measured: Potency

CC1CC2(O)OC(=O)C3=C2C(CCC3)[C@@]12C[C@@H](c1ccoc1)OC2=O (some centres not stated)
inactive: all assays above

CNc1nc(Nc2cn(C(C)(C)C#N)nc2C)ncc1C(F)(F)F
inactive: all assays above

CC[C@@H](C)[C@H](N)C(=O)N1Cc2ccccc2C1
inactive: all assays above

CC12CC34CC(O)C5C(CO)(CO)CC(=O)CC5(C)C3CC1C2C4 (configuration not stated)
inactive: all assays above

C=C1CCC(OC(C)=O)C2(C)CC3OC(=O)C(C)=C3CC12 (configuration not stated)
inactive: all assays above

CC1(C)CC=C(C#Cc2ccccc2)c2cc(/C=C/c3ccc(C(=O)O)cc3)ccc21
inactive: all assays above

COc1ccc(O[C@@H]2O[C@H](CO)[C@@H](O)[C@H](O)[C@H]2O)cc1OC
inactive: all assays above

CC1(C)OC(=O)C=C[C@@]2(C)C1CC(=O)[C@]1(C)C2CC[C@@]2(C)[C@H](c3ccoc3)OC(=O)[C@H]3O[C@]321 (some centres not stated)
inactive: all assays above

COc1cc(O[C@@H]2O[C@H](CO[C@H]3OC[C@](O)(CO)[C@H]3O)[C@@H](O)[C@H](O)[C@H]2O)cc(OC)c1O
inactive: all assays above

COc1c2ccoc2nc2c(OC)c(O[C@@H]3O[C@@H](C)[C@H](O)[C@@H](O[C@@H]4O[C@H](CO)[C@@H](O)[C@H](O)[C@H]4O)[C@H]3OC(C)=O)ccc12
inactive: all assays above

C=C1C[C@]23C[C@H]1CC[C@H]2[C@]1(C)CC[C@H](O)[C@@](C)(C(=O)O)[C@H]1[C@@H]3C(=O)O
inactive: all assays above

NC1=NC2(c3cc(NC(=O)c4ccc(F)cn4)ccc3F)COCC2CS1 (configuration not stated)
inactive: all assays above

COc1cccc(Cn2ncc3c4sc(S(C)=O)cc4n(C)c3c2=O)c1 (configuration not stated)
inactive: all assays above

CCOc1nc2c(N)ncnc2n1CC
inactive: all assays above

C/C=C1/[C@H](O[C@@H]2O[C@H](CO)[C@@H](O)[C@H](O)[C@H]2O)OC=C2C(=O)O[C@@H]3C[C@@H](C(C)CO)[C@H](COC(=O)C[C@H]21)[C@H]3C (some centres not stated)
inactive: all assays above

Cc1cc(C)c2nc(-c3ccccn3)cc(C(=O)Nc3ccc(S(=O)(=O)Nc4onc(C)c4C)cc3)c2c1
inactive: all assays above
